Measured values as given in ChEMBL document CHEMBL4513216, “Probing the Open Global Health Chemical Diversity Library for Multistage-Active Starting Points for Next-Generation Antimalarials” (ACS Infect Dis, 2020).
The whole screen tested about 69,000 compounds, of which about 8,600 (12%) showed an effect of 50% or more. The full list was thinned out, with strong results kept by preference.

These molecules were tested on Plasmodium berghei (assay: Screen against P. berghei liver stage (PbLuc), transformed with Luciferase, at 10uM). Conditions: tested at 10 uM.
Assay type: functional, HepG2
`CC(=O)c1ccc(NC(=O)N(CCN(C)C)Cc2ccc(C)s2)cc1` gave an INHIBITION of 26.6%. Work on `CC1(C)Cc2ccc(C(=O)NC3CCS(=O)(=O)C3)c(O)c2O1` (stereo not drawn) yielded an INHIBITION of 36.8%. In the case of `COc1ccc(S(=O)(=O)NCC(N)c2ccccc2)c(C)c1` (stereo not drawn), the INHIBITION is reported as 24.8%. In the case of `CCn1nc(C)c2nnn(CC(=O)Nc3ccccc3F)c(=O)c21`, the INHIBITION is reported as 40.8%. `Cc1ccsc1CN1CCC2(CC1)CC(OCc1cccnc1)CO2` (stereo not drawn) gave an INHIBITION of 26%. `CCc1nccn1C1CCCN(C(=O)c2ccc(N(C)C)nn2)C1` (stereo not drawn) gave an INHIBITION of 45.65%. With `Cc1cc(C)c(CNC(=O)NCC2CCCOC2)c(=O)[nH]1` (stereo not drawn) the INHIBITION was 27.5%. In the case of `CC(C)CN1CC[C@@H]2[C@@H]1CCN2S(=O)(=O)c1cn(C)cn1`, the INHIBITION is reported as 13.7%. `O=C(CNC1CCc2ncnn2C1)NCCc1cccs1` (stereo not drawn) was tested, and the INHIBITION was 12.3%. `CCC[C@@H]1CN(c2ncnc3sccc23)C[C@H]1C(=O)O` showed an INHIBITION of -7.98%. `O=C1CCCN1CCCN1CCCCC1Cn1cncn1` (stereo not drawn) gave an INHIBITION of 50.4%. Work on `CC(C)c1ccc(CCC(=O)N2CCOCC2c2ncon2)cc1` (stereo not drawn) yielded an INHIBITION of -3.2%. `COc1ccc(C(=O)NS(=O)(=O)c2cccc(C#N)c2)cc1` showed an INHIBITION of 15.5%. For `Cc1nn(S(=O)(=O)c2ccc(Cl)cc2)c(C)c1C`, the INHIBITION was 9.52%. Molecule `CN1CCC(c2nnc(CN3CCCCC3)n2C)CC1` has an INHIBITION of 25.4%. For `CCc1nnc(C(C)N2CCN(CCC(C)(C)C)CC2)o1` (stereo not drawn), the INHIBITION was 62.4%. With `COCCCN(Cc1ccncc1)c1cc(C)ncn1` the INHIBITION was 10%. With `O=C(NCc1ccc2c(c1)OCO2)[C@@H]1C=CCN1c1ncccn1` the INHIBITION was -0.232%. Work on `Cc1n[nH]c(C2CN(C(=O)c3cc(C4CC4)on3)CCO2)n1` (stereo not drawn) yielded an INHIBITION of 49.2%. With `CN(C)C(C)(C)CNCc1cn(C)nc1-c1cccnc1` the INHIBITION was 23.7%. `CC1(C)CN(C(=O)c2occc2COc2cccc(C#N)c2)CCO1` was tested, and the INHIBITION was -10.8%. With `CCc1cc(N2CCC(NCCc3nc(C)c(C)s3)CC2)nc(C)n1` the INHIBITION was 30.3%. `CN(C)CC1CN(C(=O)CCc2ccccc2)Cc2nccn2C1` (stereo not drawn) showed an INHIBITION of -41.8%. With `CN(C)c1ccc(C(O)CNS(=O)(=O)C2CC2)cc1` (stereo not drawn) the INHIBITION was 38.1%. Work on `Cn1c(CO)nnc1SCc1c(F)cccc1Br` yielded an INHIBITION of 15.5%. In the case of `Cn1cc([C@@H]2CN(S(=O)(=O)c3ccccc3F)C[C@H]2N)c2ccncc21`, the INHIBITION is reported as 18%. With `CN(Cc1ccccc1)CC(O)Cn1cnc2ccccc2c1=O` (stereo not drawn) the INHIBITION was 2.26%. `CCC1=N[C@@]2(CC[C@@H]3CN(C(=O)NCc4ccccc4)C[C@@H]32)C(=O)N1C` was tested, and the INHIBITION was 25%. Molecule `Cn1ccc(C(=O)NCCOc2ccc3c(c2)CCC3)cc1=O` has an INHIBITION of -15.5%. In the case of `CS(=O)(=O)N1CCC2(CC1)CN(CC1CCOC1)c1ccccc12` (stereo not drawn), the INHIBITION is reported as 39.4%. In the case of `CCCNCc1ccc(-c2ccnc3[nH]ccc23)cc1`, the INHIBITION is reported as 78.8%. `COc1ccccc1CNC(=O)CN(C)C(C)c1ccon1` (stereo not drawn) was tested, and the INHIBITION was -13.6%. `CN(Cc1ccc(C(=O)Nc2sccc2C#N)cc1)Cc1ccno1` showed an INHIBITION of 15.9%. `COCCOCC(=O)N1CCC(c2ccccc2F)C1` (stereo not drawn) gave an INHIBITION of -112%. `Cc1n[nH]c(C2CN(C(=O)CCc3ccco3)CCO2)n1` (stereo not drawn) was tested, and the INHIBITION was -29.2%. For `COc1cccc(-c2n[nH]cc2CNC2CCN(C(C)C)CC2)c1`, the INHIBITION was -59.5%. In the case of `OC(c1ccccc1)C1CCN(Cc2csc(-c3ncccn3)n2)CC1` (stereo not drawn), the INHIBITION is reported as 59.8%. With `CN(CCCc1cc(-c2ccccc2)no1)S(C)(=O)=O` the INHIBITION was -42.55%. `Cc1cccc2c1NC1(CCOCC1)NC2=O` showed an INHIBITION of 48%. Work on `COc1cc(-c2nc3c([nH]2)CCCNC3=O)ccc1O` yielded an INHIBITION of -53%. For `CC(C)N1CCC(Cc2cncc(-c3cc(F)ccc3C(=O)O)n2)C1` (stereo not drawn), the INHIBITION was 35.2%. Molecule `COC[C@]1(O)CCN(C2CCN(c3ccc(F)c(F)c3)CC2)CC1(C)C` has an INHIBITION of 39.4%. For `O=C(NCC1(CO)CC1)c1nnn(-c2ccc(F)cc2)c1C1CC1`, the INHIBITION was 78.2%. `COc1ccc(C2Nc3ccccc3C3=NCCCN32)cc1OC` (stereo not drawn) gave an INHIBITION of 54%. With `CC(C)CCNC(=O)CNC(=O)N1CCc2c([nH]c3ccc(Cl)cc23)C1` the INHIBITION was -2.13%. `CC(C)CCN1C2(CCN(C(=O)C3(C)CC3)C2)c2ccccc2S1(=O)=O` (stereo not drawn) was tested, and the INHIBITION was 6.55%. `CN1CCCN(C(=O)c2nc3c(o2)CN(S(C)(=O)=O)C3)CC1` gave an INHIBITION of 41.2%. In the case of `CCS(=O)(=O)CCN1CCN(C(C)c2cccnc2)CC1` (stereo not drawn), the INHIBITION is reported as 24.2%. `Cc1nc(C)c(C(=O)N2CCCc3c(F)cccc32)o1` showed an INHIBITION of 35.2%. For `COCc1ncn(Cc2nc(-c3ccc(OC)cc3F)oc2C)n1`, the INHIBITION was 8.86%. For `O=C(C1CCCN(Cc2cccnc2)C1)N1CCc2sccc2C1` (stereo not drawn), the INHIBITION was 55.5%. `CC(CO)(NCc1noc(Cc2ccccc2)n1)C1CCCCC1` (stereo not drawn) showed an INHIBITION of -1.7%. `O=C(Cn1cnnn1)NCC1(O)CCCc2ccccc21` (stereo not drawn) showed an INHIBITION of 64.7%.
